# Data reported in article PMC8384837, “Expanding the binding specificity for RNA recognition by a PUF domain”.
# What was measured:
# Test in all cases: yeast three-hybrid, YBZ-1, SC-Leu-His + 0.5 mM 3-AT, 4 days
# Conditions in all cases: tags: N-Gal4 AD-HA kept; label: inside an RPR1-promoter hybrid RNA with tandem MS2 sites; ssRNA
# [1] = molecular target: PUM1 PUF domain R5-RKC (Homo sapiens, UniProt Q14671 828-1176, C1007R;R1008K;Q1011C)
# Procedure, shortened: (§1)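 The interaction score is the log change in how often each variant appears, from input to selection. Frequencies came from PCR-amplified, Illumina-sequenced repeat regions of Pumilio-1 PUF domain libraries grown in strain YBZ-1 (LexA–MS2 coat fusion, HIS3 reporter) alongside matching RNA elements. Input plates were SC-Leu and selection plates were SC-Leu-His + 0.5 mM 3-AT, each for four days, and the log2 calculation used a pseudocount of 1 where a variant was absent.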
# [2] = molecular target: PUM1 PUF domain R5-SSR (Homo sapiens, UniProt Q14671 828-1176, C1007S;R1008S;Q1011R)
# Procedure, shortened: as §1
# [3] = molecular target: PUM1 PUF domain R7-RVM (Homo sapiens, UniProt Q14671 828-1176, S1079R;N1080V;E1083M)
# Procedure, shortened: as §1
# [4] = molecular target: PUM1 PUF domain R7-KSG (Homo sapiens, UniProt Q14671 828-1176, S1079K;N1080S;E1083G)
# Procedure, shortened: as §1
# [5] = molecular target: PUM1 PUF domain R3-TFF (Homo sapiens, UniProt Q14671 828-1176, C935T;R936F;Q939F)
# Procedure, shortened: as §1
# [6] = molecular target: PUM1 PUF domain R2-EWV (Homo sapiens, UniProt Q14671 828-1176, N899E;Y900W;Q903V)
# Procedure, shortened: as §1
# [7] = molecular target: PUM1 PUF domain R1-VTW (Homo sapiens, UniProt Q14671 828-1176, S863V;R864T;Q867W)
# Procedure, shortened: as §1
sequence,measurement,setting,value
GGCUAGAACUAGUGGAUCCCCCGGCGCCCGGCGGCUCGAGCCCGGGUAAGUGUCAAUAGUCUGCAUGCCGCCGGGCGCCAUGCCUGCAGGUCGACUCUAGAAAACAUG,binding signal,[1],3.84 log2 enrichment (interaction score)
same,binding signal,[2],6.53 log2 enrichment (interaction score)
GGCUAGAACUAGUGGAUCCCCCGGCGCCCGGCGGCUCGAGCCCGGGUAAGUUUAAAUAGUCUGCAUGCCGCCGGGCGCCAUGCCUGCAGGUCGACUCUAGAAAACAUG,binding signal,[3],2.72 log2 enrichment (interaction score)
same,binding signal,[4],2.37 log2 enrichment (interaction score)
GGCUAGAACUAGUGGAUCCCCCGGCGCCCGGCGGCUCGAGCCCGGGUAAGUGUAAAUAGUCUGCAUGCCGCCGGGCGCCAUGCCUGCAGGUCGACUCUAGAAAACAUG,binding signal,[5],6.12 log2 enrichment (interaction score)
GGCUAGAACUAGUGGAUCCCCCGGCGCCCGGCGGCUCGAGCCCGGGUAAGUGUAAUUAGUCUGCAUGCCGCCGGGCGCCAUGCCUGCAGGUCGACUCUAGAAAACAUG,binding signal,[5],1.36 log2 enrichment (interaction score)
GGCUAGAACUAGUGGAUCCCCCGGCGCCCGGCGGCUCGAGCCCGGGUAAGUGUAAAGAGUCUGCAUGCCGCCGGGCGCCAUGCCUGCAGGUCGACUCUAGAAAACAUG,binding signal,[6],2.77 log2 enrichment (interaction score)
GGCUAGAACUAGUGGAUCCCCCGGCGCCCGGCGGCUCGAGCCCGGGUAAGUGUAAAAAGUCUGCAUGCCGCCGGGCGCCAUGCCUGCAGGUCGACUCUAGAAAACAUG,binding signal,[6],5.9 log2 enrichment (interaction score)
GGCUAGAACUAGUGGAUCCCCCGGCGCCCGGCGGCUCGAGCCCGGGUAAGUGUAAAUUGUCUGCAUGCCGCCGGGCGCCAUGCCUGCAGGUCGACUCUAGAAAACAUG,binding signal,[7],3.57 log2 enrichment (interaction score)
GGCUAGAACUAGUGGAUCCCCCGGCGCCCGGCGGCUCGAGCCCGGGUAAGUCUAAAUAGUCUGCAUGCCGCCGGGCGCCAUGCCUGCAGGUCGACUCUAGAAAACAUG,binding signal,[4],0.94 log2 enrichment (interaction score)
